Measured values as given in PubChem BioAssay (EPA / NIEHS).
Values joined by “and” are separate entries in the source; they are usually repeats but may differ in a detail not shown here. Identical values can stand only once. Results filed as inconclusive are left out. Active and inactive are the calls of the source. How the source made its calls, unless noted: active means hit-call score of the fitted dose curve at least 0.9, where 1 is the maximum; inconclusive means response in the unintended direction; inactive means score below 0.9.

What was measured:
[1] = TOX21_p53_BLA_p2_viability: Viability Assessment in the Tox21 HCT-116 p53 Agonism Beta-lactamase Assay, Phase 2 (AID 2283591);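 further: compound exposure lasted 16 h at 37 °C; actives lower the ATP signal meaning cytotoxicity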
How it was run: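 Cytotoxicity readout: CellTiter-Glo ATP luminescence, 30 min at room temperature, after the beta-lactamase read. Cells were HCT116 exposed 16 h at 37C to compounds pin-transferred at 217-fold dilution from DMSO stocks.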

[2] = biological target: Cellular tumor antigen p53 (Homo sapiens) (UniProt P04637); experiment: TOX21_p53_BLA_p2_ratio: Tox21 HCT-116 p53 Agonism Beta-lactamase Assay, Ratio, Phase 2 (AID 2283592)
How it was run: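 Ratio endpoint: beta-lactamase cleavage of CCF4-AM, blue (460 nm) over green (530 nm). HCT116 reporter line; 16 h treatment, 37C; substrate 2 h RT.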

[3] = TOX21_p53_BLA_p3_viability: Viability Assessment in the Tox21 HCT-116 p53 Agonism Beta-lactamase Assay, Phase 3 (AID 2283593);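 further: cells exposed to compound for 16 h before reading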
How it was run: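 Cellular ATP was quantified by CellTiter-Glo luminescence, read after 30 min at room temperature. Beforehand, HCT116 cells (4000/well) received compound 5 h post-seeding, 217-fold diluted from DMSO, then incubated 16 h at 37C.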

[4] = biological target: Cellular tumor antigen p53 (Homo sapiens) (UniProt P04637); experiment: TOX21_p53_BLA_p3_ratio: Tox21 HCT-116 p53 Agonism Beta-lactamase Assay, Ratio, Phase 3 (AID 2283596)
How it was run: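 Cells were seeded at 4000/well, rested 5 h at 37C, then dosed with DMSO compound solutions (217-fold dilution) for 16 h. CCF4-AM substrate was loaded for 2 h at room temperature, and the 460/530 nm emission ratio was fitted for gain of signal versus DMSO.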

[5] = TOX21_p53_BLA_p4_viability: Viability Assessment in the Tox21 HCT-116 p53 Agonism Beta-lactamase Assay, Phase 4 (AID 2283597);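 further: hits lower the luminescence signal meaning cytotoxicity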
How it was run: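 Cytotoxicity was inferred from loss of CellTiter-Glo luminescence. HCT116 cells had been dosed with compounds after 5 h plating, incubated 16 h at 37C and 5% CO2, and exposed to the CCF4-AM substrate for 2 h.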

[6] = biological target: Cellular tumor antigen p53 (Homo sapiens) (UniProt P04637); experiment: TOX21_p53_BLA_p5_ratio: Tox21 HCT-116 p53 Agonism Beta-lactamase Assay, Ratio, Phase 5 (AID 2283599)
How it was run: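 Beta-lactamase reporter ratio (blue 460 nm over green 530 nm, 405 nm excitation) after 2 h CCF4-AM loading, in HCT-116 cells exposed 16 h at 37 C to compounds pinned at 217-fold dilution. Increases relative to DMSO baseline scored.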

[7] = TOX21_p53_BLA_p5_viability: Viability Assessment in the Tox21 HCT-116 p53 Agonism Beta-lactamase Assay, Phase 5 (AID 2283600)
How it was run: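 Luciferase-coupled ATP quantitation of cells treated for 16 h (37C, 5% CO2) with test chemicals delivered in DMSO via a 217-fold dilution; 4000 cells/well; reagent incubated 30 min at room temperature before luminescence reading.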

[8] = biological target: Cellular tumor antigen p53 (Homo sapiens) (UniProt P04637); experiment: TOX21_p53_BLA_p4_ratio: Tox21 HCT-116 p53 Agonism Beta-lactamase Assay, Ratio, Phase 4 (AID 2283601)
How it was run: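 Signal is the blue/green (460nm/530nm) ratio of cleaved versus uncleaved CCF4-AM substrate, read after 2 h substrate loading. Cells were HCT116 carrying the p53-responsive beta-lactamase reporter, dosed 16 h at 37C, 5% CO2; CellTiter-Glo measured in parallel.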

[9] = CCTE_Deisenroth_AIME_96WELL_CTox_Active: Cytotoxicity Assessment (CTOX) in CCTE's 96-well Estrogen Receptor Transactivation Assay with AIME metabolic competence (metabolism positive), Deisenroth Lab (AID 2284028)
How it was run: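 Cytotoxicity in VM7Luc4E2 breast cells after 24 h exposure to medium from a 2 h metabolic pre-incubation with induced rat hepatic S9 in alginate microspheres; fluorescent live-cell protease readout, 10-point series 0.002–200 uM, n=4.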

[10] = CCTE_Shafer_MEA_dev_firing_rate_mean: CCTE's Neural Network Formation Assay for Mean Firing Rate, Shafer Lab (AID 2284031; active means hit-call score of the fitted dose curve at least 0.9, where 1 is the maximum; inactive means score below 0.9)
How it was run: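 Extracellular spike frequency, AUC over DIV 5–12 recordings, in rat cortical neuron MEA cultures dosed from plating; loss direction vs DMSO.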

[11] = CCTE_Shafer_MEA_dev_per_burst_spike_percent: CCTE's Neural Network Formation Assay for Percent of Spikes in a Burst, Shafer Lab (AID 2284032; active means hit-call score of the fitted dose curve at least 0.9, where 1 is the maximum; inactive means score below 0.9)
How it was run: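 Value is trapezoidal AUC over recordings on days 5, 7, 9 and 12 of the well-mean fraction of spikes falling in single-electrode bursts; rat cortical cultures exposed continuously from plating, treatment renewed DIV 5 and 9, fitted downward against DMSO.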

[12] = CCTE_Shafer_MEA_dev_active_electrodes_number: CCTE's Neural Network Formation Assay for Number of Active Electrodes, Shafer Lab (AID 2284040)
How it was run: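 Developing rat cortical networks on MEAs, exposed DIV 0–12. Value is the AUC of active-electrode counts (≥5 spikes/min) from days 5, 7, 9, 12, relative to DMSO.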

[13] = CCTE_Shafer_MEA_dev_bursting_electrodes_number: CCTE's Neural Network Formation Assay for Number of Bursting Electrodes, Shafer Lab (AID 2284043)
How it was run: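 Number of electrodes reaching ≥1 burst every 2 min was recorded at DIV 5, 7, 9 and 12 and collapsed as trapezoidal area under the curve. Cultures were rat cortical neurons on MEA plates, dosed continuously from plating with medium and treatment refreshed on DIV 5 and 9.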

[14] = CCTE_Shafer_MEA_dev_per_burst_interspike_interval: CCTE's Neural Network Formation Assay for Burst Interspike Interval, Shafer Lab (AID 2284044; active means hit-call score of the fitted dose curve at least 0.9, where 1 is the maximum; inactive means score below 0.9)
How it was run: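 Rat cortical primary cultures, 16 electrodes/well; compound from plating, renewed with full media change DIV 5 and 9. Spikes via adaptive detector; per-burst ISI well-mean over active bursting electrodes; AUC of DIV 5/7/9/12 recordings; loss-direction fit vs DMSO.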

[15] = CCTE_Shafer_MEA_dev_burst_duration_mean: CCTE's Neural Network Formation Assay for Mean Burst Duration, Shafer Lab (AID 2284045; active means hit-call score of the fitted dose curve at least 0.9, where 1 is the maximum; inactive means score below 0.9)
How it was run: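 Mean single-electrode burst duration (first to last spike), averaged over bursting electrodes per well, then integrated as area-under-curve across recordings at days 5, 7, 9 and 12. Rat cortical cultures on MEAs, compound present from plating, refreshed at feeds.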

[16] = CCTE_Shafer_MEA_dev_interburst_interval_mean: CCTE's Neural Network Formation Assay for Mean Interburst Interval, Shafer Lab (AID 2284046; active means hit-call score of the fitted dose curve at least 0.9, where 1 is the maximum; inactive means score below 0.9;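 further: well-mean interburst interval of bursting electrodes as AUC over four recording days; curve fitted for decrease in interburst interval relative to DMSO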)
How it was run: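 Network formation assay in primary rat cortical cultures, exposed from DIV 0 to 12. Mean interburst interval per well, integrated as AUC over four recordings.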

[17] = CCTE_Shafer_MEA_dev_inter_network_spike_interval_mean: CCTE's Neural Network Formation Assay for Mean Inter-network Spike Interval, Shafer Lab (AID 2284047; active means hit-call score of the fitted dose curve at least 0.9, where 1 is the maximum; inactive means score below 0.9)
How it was run: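 Compound was given at plating to primary rat cortical neurons and renewed with full medium changes on DIV 5 and 9. Extracellular activity was recorded on days 5, 7, 9, 12; AUC values were fitted for loss relative to DMSO control.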

[18] = CCTE_Shafer_MEA_dev_network_spike_number: CCTE's Neural Network Formation Assay for Number of Network Spikes, Shafer Lab (AID 2284048; active means hit-call score of the fitted dose curve at least 0.9, where 1 is the maximum; inactive means score below 0.9;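 further: synchronized bursts across electrodes counted on days 5 7 9 12 and integrated as AUC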)
How it was run: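 Number of network spikes (coordinated firing across electrodes) recorded on days 5, 7, 9 and 12 and summarised as area under the curve. Rat cortical cultures on MEA, continuous compound exposure with full medium/treatment exchange at DIV 5 and 9.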

[19] = CCTE_Shafer_MEA_dev_network_spike_peak: CCTE's Neural Network Formation Assay for Mean Number of Electrodes in Network Spike, Shafer Lab (AID 2284049; active means hit-call score of the fitted dose curve at least 0.9, where 1 is the maximum; inactive means score below 0.9)
How it was run: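 Rat cortical primary culture, 1.5 x 10^5 cells/well, 48-well MEA (16 electrodes/well). Dosing day 0 through DIV 12, full media/compound exchange DIV 5, 9. AxIS adaptive spike detection; AUC over days 5/7/9/12; loss-of-signal vs DMSO.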

[20] = CCTE_Shafer_MEA_dev_spike_duration_mean: CCTE's Neural Network Formation Assay for Mean Spike Duration, Shafer Lab (AID 2284051; active means hit-call score of the fitted dose curve at least 0.9, where 1 is the maximum; inactive means score below 0.9;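 further: mean network spike duration pooled as area under curve over DIV 5 to 12 recordings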)
How it was run: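 With DMSO as baseline, loss of mean network spike duration was scored from extracellular recordings of rat cortical neurons on MEA plates. Exposure spanned plating to DIV 12; the four recording days were collapsed into one AUC value.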

[21] = CCTE_Shafer_MEA_dev_network_spike_duration_std: CCTE's Neural Network Formation Assay for Standard Deviation of Network Spike Duration, Shafer Lab (AID 2284052; active means hit-call score of the fitted dose curve at least 0.9, where 1 is the maximum; inactive means score below 0.9;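 further: hits are decreases in network spike duration SD versus DMSO vehicle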)
How it was run: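 Developing networks of rat cortical neurons were exposed over twelve days in vitro on 48-well MEA plates. Trapezoidal AUC of recordings (DIV 5–12) was analysed for signal loss relative to DMSO vehicle.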

[22] = CCTE_Shafer_MEA_dev_per_network_spike_spike_number_mean: CCTE's Neural Network Formation Assay for Mean Number of Spikes in a Network Spike, Shafer Lab (AID 2284053; active means hit-call score of the fitted dose curve at least 0.9, where 1 is the maximum; inactive means score below 0.9)
How it was run: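 First, rat cortical cells (1.5 x 10^5/well) were seeded onto MEA wells; second, dosing began at plating and was refreshed on DIV 5 and 9; finally, network-spike spike counts across DIV 5–12 were summarized as AUC.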

[23] = CCTE_Shafer_MEA_dev_per_network_spike_spike_percent: CCTE's Neural Network Formation Assay for Percent of Spikes in a Network Spike, Shafer Lab (AID 2284054; active means hit-call score of the fitted dose curve at least 0.9, where 1 is the maximum; inactive means score below 0.9)
How it was run: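 Metric: fraction of spikes falling in a 0.05 s window at network-spike peaks. Recordings were made on days 5, 7, 9 and 12 and collapsed by trapezoidal AUC. Cultures were rat cortical neurons on MEA plates, dosed continuously from plating, re-dosed at media changes.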

[24] = CCTE_Shafer_MEA_dev_mutual_information_norm: CCTE's Neural Network Formation Assay for Mutual Information Normalization, Shafer Lab (AID 2284091; active means hit-call score of the fitted dose curve at least 0.9, where 1 is the maximum; inactive means score below 0.9)
How it was run: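 Shared information across electrodes, tracked on days 5, 7, 9 and 12 of network development and collapsed as trapezoidal area under the curve. Rat cortical cultures were treated continuously from plating, with treatment renewed at feeds on DIV 5 and 9; DMSO baseline, negative-direction fit.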

[25] = CCTE_Shafer_MEA_dev_correlation_coefficient_mean: CCTE's Neural Network Formation Assay for Mean Correlation Coefficient, Shafer Lab (AID 2284093; active means hit-call score of the fitted dose curve at least 0.9, where 1 is the maximum; inactive means score below 0.9)
How it was run: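 Extracellular firing from rat cortical networks on 48-well MEAs, DMSO-referenced, negative fitting direction. Compound present from plating to DIV12; mean pairwise correlation per well integrated over DIV5–12 recordings by trapezoidal AUC.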

[26] = biological target: PGR (gene 5241) (UniProt P06401); experiment: TOX21_PR_BLA_Followup_Agonist_ratio: Tox21 HEK293 Progesterone Receptor (PR) Agonism Beta-lactamase Follow-Up Assay, Ratio (AID 2283933)
How it was run: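 Ratio-based beta-lactamase reporter signal after 16 hr compound treatment of PR-UAS-bla HEK293T cells at 37C. Substrate loading lasted 2 hr at room temperature.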

[27] = biological target: PGR (gene 5241) (UniProt P06401); experiment: TOX21_PR_BLA_Followup_Antagonist_ratio: Tox21 HEK293 Progesterone Receptor (PR) Antagonism Beta-lactamase Follow-Up Assay, Ratio (AID 2283934);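 further: PR-UAS-bla HEK293T cells stimulated with 1 nM R5020 agonist for 16 hr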
How it was run: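 Measured in PR-UAS-bla HEK293T cells co-treated with compound and 1 nM promegestone for 16 hr; beta-lactamase ratio read after 2 h FRET substrate loading, with parallel CellTiter-Glo cytotoxicity.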

[28] = TOX21_PR_BLA_Followup_Agonist_viability: Viability Assessment in the Tox21 HEK293 Progesterone Receptor (PR) Agonism Beta-lactamase Follow-Up Assay (AID 2283935);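 further: signal loss means lower viability so actives are cytotoxic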
How it was run: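 Viability is read as CellTiter-Glo luminescence, where loss of signal indicates cytotoxicity. The cells are PR-UAS-bla HEK293T given compounds for 16 hr at 37C and 5% CO2, in the same wells used for the bla readout.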

[29] = TOX21_PR_BLA_Followup_Antagonist_viability: Viability Assessment in the Tox21 HEK293 Progesterone Receptor (PR) Antagonism Beta-lactamase Follow-Up Assay (AID 2283936);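 further: cells exposed to compound with R5020 agonist for 16 h; hits lower the luminescence signal meaning cytotoxicity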
How it was run: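 PR-UAS-bla HEK293T cells in medium with 2% charcoal-stripped FBS were treated with compounds plus R5020 for 16 hr at 37C. After the beta-lactamase read, CellTiter-Glo was added to the same wells and luminescence read after 30 min at room temperature.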

[30] = biological target: PGR (gene 5241) (UniProt P06401); experiment: TOX21_PR_LUC_Followup_Agonist: Tox21 HEK293 Progesterone Receptor (PR) Agonism Luciferase Follow-Up Assay (AID 2283937; active means hit-call score of the fitted dose curve at least 0.9, where 1 is the maximum; inactive means score below 0.9)
How it was run: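 In HEK293 cells stably expressing PR-A with a luciferase reporter, compounds were incubated 16 h at 37C, and induced luminescence was quantified with ONE-Glo, multiplexed with cell viability.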

[31] = biological target: PGR (gene 5241) (UniProt P06401); experiment: TOX21_PR_LUC_Followup_Antagonist: Tox21 HEK293 Progesterone Receptor (PR) Antagonism Luciferase Follow-Up Assay (AID 2283938);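 further: curve fitted upward as signal gain over DMSO baseline despite antagonist label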
How it was run: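 HEK293-PR-A-luc cells were precultured 5 days in medium with 10% charcoal-stripped FBS, seeded 3,000/well, then exposed to compounds in DMSO for 16 h at 37C. Luciferase was read by ONE-Glo luminescence after 30 min at room temperature.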

[32] = TOX21_PR_LUC_Followup_Agonist_viability: Viability Assessment in the Tox21 HEK293 Progesterone Receptor (PR) Agonism Luciferase Follow-Up Assay (AID 2283941);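 further: loss of signal means cytotoxicity so actives lower viability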
How it was run: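 Seeding: HEK293-PR-A-luc, 3,000 cells/well, 5 h at 37C. Treatment: compound in DMSO, 16 h, 37C. Read: CellTiter-Glo ATP luminescence, signal loss taken as lower viability.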

Measured: AC50

Sequence of Cellular tumor antigen p53 (Homo sapiens) (P04637 whole entry, looked up): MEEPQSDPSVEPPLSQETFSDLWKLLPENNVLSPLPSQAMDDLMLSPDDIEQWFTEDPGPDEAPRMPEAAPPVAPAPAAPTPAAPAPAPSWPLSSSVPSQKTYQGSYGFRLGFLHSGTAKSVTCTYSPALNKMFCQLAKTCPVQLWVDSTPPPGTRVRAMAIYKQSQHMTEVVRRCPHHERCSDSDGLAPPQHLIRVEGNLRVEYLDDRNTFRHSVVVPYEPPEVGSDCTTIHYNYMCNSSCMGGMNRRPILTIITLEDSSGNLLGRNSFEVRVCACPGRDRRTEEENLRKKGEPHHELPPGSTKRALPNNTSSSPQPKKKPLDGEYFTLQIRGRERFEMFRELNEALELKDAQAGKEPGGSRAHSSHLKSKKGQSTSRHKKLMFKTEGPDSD
Sequence of PGR (gene 5241) (P06401 whole entry, looked up): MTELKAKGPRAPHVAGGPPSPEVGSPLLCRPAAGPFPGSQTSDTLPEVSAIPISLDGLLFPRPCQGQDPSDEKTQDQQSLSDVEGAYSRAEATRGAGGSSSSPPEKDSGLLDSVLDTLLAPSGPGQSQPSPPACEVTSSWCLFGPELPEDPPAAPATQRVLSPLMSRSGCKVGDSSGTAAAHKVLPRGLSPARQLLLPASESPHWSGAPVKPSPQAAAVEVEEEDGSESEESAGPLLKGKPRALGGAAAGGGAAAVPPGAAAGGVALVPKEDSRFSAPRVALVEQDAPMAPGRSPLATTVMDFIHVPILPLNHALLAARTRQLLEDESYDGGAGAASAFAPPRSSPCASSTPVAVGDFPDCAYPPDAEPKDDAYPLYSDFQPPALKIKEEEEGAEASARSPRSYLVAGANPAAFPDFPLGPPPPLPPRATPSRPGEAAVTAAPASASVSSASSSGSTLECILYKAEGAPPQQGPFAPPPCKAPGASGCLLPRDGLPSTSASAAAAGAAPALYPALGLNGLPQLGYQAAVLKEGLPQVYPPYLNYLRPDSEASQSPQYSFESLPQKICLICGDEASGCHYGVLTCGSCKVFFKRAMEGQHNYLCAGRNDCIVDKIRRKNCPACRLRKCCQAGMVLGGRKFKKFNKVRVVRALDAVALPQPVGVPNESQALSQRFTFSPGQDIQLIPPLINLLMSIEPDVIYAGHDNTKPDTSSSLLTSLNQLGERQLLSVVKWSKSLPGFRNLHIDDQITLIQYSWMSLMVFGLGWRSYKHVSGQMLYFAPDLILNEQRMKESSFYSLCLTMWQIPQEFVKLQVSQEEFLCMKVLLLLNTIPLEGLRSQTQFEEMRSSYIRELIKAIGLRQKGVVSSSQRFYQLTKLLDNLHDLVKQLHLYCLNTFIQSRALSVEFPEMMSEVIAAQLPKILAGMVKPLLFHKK

c1ccc2c(c1)cc1ccc3cccc4ccc2c1c34
active: [2] 2.05 µM | [4] 4.14 µM | [6] 1.56 µM | [8] 2.39 µM
not listed: [26] | [27] | [28] | [29] | [30] | [31] | [32]
inactive: all other assays above

CC[n+]1c(-c2ccccc2)c2cc(N)ccc2c2ccc(N)cc21
inactive: [1] | [3] | [5]
active: [2] 1.43 µM and 9.38 µM and 2.95 µM | [4] 3.51 µM and 14.1 µM and 6.74 µM | [6] 2.77 µM and 8.85 µM and 4.7 µM | [8] 1.93 µM and 9.2 µM and 3.86 µM

CC(=O)O[C@H]1CC[C@@]2(C)C(=CC[C@@H]3[C@@H]2CC[C@]2(C)C(=O)CC[C@@H]32)C1
inactive: [1] | [2] | [3] | [4] | [5] | [7] | [8] | [26] | [27] | [28] | [29] | [30] | [31] | [32]

CCNC1(c2cccs2)CCCCC1=O (stereo unspecified)
inactive: [1] | [2] | [3] | [4] | [6]
